Screening results (PubChem BioAssay)
VACV E9 pol inh: vaccinia E9 polymerase processive synthesis inhibition; normalized absorbance, % (no concentration beside the values); 0.94% of 46,000 active; AID 493162; in vitro processive DNA synthesis, absorbance read-out; stronger effect = lower value; in the data active = normalized absorbance mostly below about 85%, no sharp cut-off; inactive = mostly above about 86%
Of the large screens only hits and unclear results are named; the others gave an inactive call. Many of the other results were omitted from the sample, so hits are more common in it than they were.

COc1ccc(CSC2=C(C#N)C(=O)NC3(CCCCC3)S2)cc1	VACV E9 pol inh 71
O=C(Cn1c(=O)n(Cc2ccccc2)c(=O)c2ccccc21)NCCC1=CCCCC1	none
COc1ccc(NC(=O)CSc2nc(O)cc(=O)[nH]2)cc1	none
Cc1c(CC(=O)O)c(=O)oc2c(C)c3occ(-c4ccc(Br)cc4)c3cc12	VACV E9 pol inh 65
Cc1nn(-c2ccccc2)c(C)c1Sc1ccccc1	none
O=C(Cc1ccccc1)N1CCN=C1SCc1ccccc1	none
CNC(=O)CCCc1cn(Cc2ccc(C)cc2)c2ccccc12	none
Cn1c2ccccc2c2cnn(CC(=O)N3CCCC3)c(=O)c21	none
CC[C@H](C)[C@H](N)C(=O)N[C@@H](CC(N)=O)C(=O)N[C@@H](CC(C)C)C(=O)N[C@@H](CCCCN)C(=O)N[C@@H](C)C(=O)N[C@@H](CC(C)C)C(=O)N[C@@H](C)C(=O)N[C@@H](C)C(=O)N[C@@H](CC(C)C)C(=O)N[C@@H](C)C(=O)N[C@@H](CCCN)C(=O)N[C@@H](C)C(=O)N[C@@H](CC(C)C)C(=O)N[C@@H](CC(C)C)C(N)=O	VACV E9 pol inh 45
O=C(Nc1nc2ccccc2s1)c1ccccc1	none
CCSC1=NCCN1S(=O)(=O)c1ccccc1	none
CC(Sc1ccc(Br)c2cccc(C(=O)O)c12)C(=O)O (configuration not stated)	none
OC(CN(Cc1ccccc1)Cc1ccccc1)Cn1c2ccccc2c2ccccc21 (configuration not stated)	none
COC(=O)C1=C(N)C(=O)N(c2ccc(C(=O)OC)cc2)C1	none
O=C1c2ccc(Br)cc2C(=O)N1C(c1ccccc1)c1ccccc1	none
CCC(C)NC(=O)c1cc(-c2ccccn2)nc2ccccc12 (configuration not stated)	none
CCOc1nc(NCCC2=CCCCC2)nc(OCC)n1	none
COc1ccc2c(c1)[C@@]1(C)CCC[C@](C)(CO)C1CC2 (some centres not stated)	none
C[n+]1c(/C=C/Nc2ccccc2)sc2ccccc21	VACV E9 pol inh 75
Cc1cccc(/N=C2/NC(=O)C(Cc3cccc(C(F)(F)F)c3)S2)n1 (configuration not stated)	none
COc1ncnc2sc(-c3ccccc3)cc12	none
COc1ccc2c(c1)C(=NN)c1cc(OC)ccc1-2	VACV E9 pol inh 68
OCCN(CCO)CC(O)Cn1c2ccccc2c2ccccc21 (configuration not stated)	VACV E9 pol inh 77
Cc1cccc(NC(=O)Cn2c(O)c(N=N)c3ccccc32)c1	none
Cc1c(C)n(CCN(C)C)c2ccc(C(=O)OCCN(C)C)cc12	VACV E9 pol inh 62
CCOC(=O)Cn1c2ccc(Cl)cc2c2nc3ccccc3nc21	none
O=C1NC(=S)N/C1=C\c1ccco1	none
O=C(O)CC(Sc1cccs1)C(=O)O (configuration not stated)	none
Oc1c(Cl)cc(Cl)cc1C(O)(C(F)(F)F)C(F)(F)F	VACV E9 pol inh 83.7
COc1ccc(-c2nnc(SC3CCOC3=O)o2)cc1 (configuration not stated)	none
NNc1nc2ccccc2s1	VACV E9 pol inh 78
CCOc1ccc(N=CC2C(Oc3ccc(Cl)cc3)C(=O)N2c2ccc(OCC)cc2)cc1 (configuration not stated)	none
S=c1[nH]c(-c2ccccc2)c(-c2ccccc2)o1	VACV E9 pol inh 62.5
Cc1c(C)n(Cc2ccccc2)c2ccc(C(=O)OCCN3CCOCC3)cc12	none
CC1=NN(c2cccc(C(=O)O)c2)C(=O)/C1=C/c1ccc(-c2cccc(Cl)c2C)o1	VACV E9 pol inh 51
Cc1ccc(/C=C2\N=C(c3ccccc3)OC2=O)o1	none
O=C1NC(=Nc2ccccc2)S/C1=C\c1ccccc1	none
Nc1cccc(C2=NCCN2)c1	none
O=C(O)/C=C/c1ccc(S(=O)(=O)Nc2cccc(C(=O)O)c2)cc1	none
O=C1NC(=O)N(c2ccccc2)C(=O)/C1=C/c1ccco1	none
Cc1cc(C)nc(-n2cc3c(=O)[nH]c(=S)[nH]c3n2)n1	none
C[C@@]1(C(=O)O)CC[C@]2(C)CC[C@]3(C)C4=CC=C5C=C(O)C(=O)C=C5[C@]4(C)CC[C@@]3(C)[C@@H]2C1	VACV E9 pol inh 77
Cc1ccc(/C=C2/C=CC(=O)O2)o1	VACV E9 pol inh 82
COc1ccc(CNC(=O)c2cccn3c(=O)c4c5c(sc4nc23)CCCC5)cc1	none
S=c1cc(-c2ccccc2)ss1	none
Nc1nonc1C(=O)OCC(=O)c1ccccc1	none
CCCC1C(c2ccccc2)C2(C#N)C(=O)NC1(O)CC2(C#N)C#N (configuration not stated)	none
COc1ccccc1-n1c(-c2ccccc2)cn2c3c(=O)n(C)c(=O)n(C)c3nc12	none
COc1ccc(-c2coc3cc4oc(=O)c(CC(=O)O)c(C)c4cc23)cc1	none
Cc1cc(Oc2ccccc2)nc(SCc2ccccc2)n1	none
Cc1nc2ccccc2nc1CSc1nc2sc3c(c2c(=O)n1C)CCC(C)C3 (configuration not stated)	none
C=C1c2c(Cl)ccc(O)c2C(O)=C2C(=O)[C@]3(O)C(O)=C(C(N)=O)C(=O)[C@@H](N(C)C)[C@@H]3[C@@H](O)[C@H]12	none
O=C(NC1=NCCCCCN1)Nc1cccc(Cl)c1	none
Cc1c(C)c(C)c(CN2CCOC(c3ccccc3)C2C)c(C)c1C (configuration not stated)	none
CCOC(=O)CC1C(=O)NCCN1C(=O)c1ccccc1 (configuration not stated)	none
Nc1ccc2nc(CCC(=O)O)[nH]c2c1	none
O=C1N[C@H](C(=O)O)C1Cc1ccccc1 (some centres not stated)	none
Cc1ccc2oc(=O)c3cnn(CC(=O)N4CCCCC4)c3c2c1	none
O=C(/C=C/c1ccccc1)Nc1c2c(nn1-c1ccccc1)CSC2	none
CS(=O)(=O)N1CCN=C1SCc1ccc(Cl)c(Cl)c1	VACV E9 pol inh 56
CC12CCC(C(=O)O)(CC1O)C2(C)C (configuration not stated)	none
CC(CCc1ccccc1)NC(=O)COc1ncnc2ccccc12 (configuration not stated)	none
O=C1C=CC(=O)c2c(O)cccc21	VACV E9 pol inh 74
CCC(Sc1nc2ncccc2c(=O)n1-c1ccccc1)C(=O)Nc1ccc(OC)cc1 (configuration not stated)	none
O/N=C/c1cccs1	none
Cc1ccc(C(=O)n2c(=S)sc3ccccc32)cc1	none
Cc1ccc(C(=O)N(C)c2ccc(OCC(=O)N(C)C3CCN(C)CC3)cc2)cc1	none
O=C1c2cccc(O)c2C(=O)c2c(O)cccc21	none
CCc1cccc2c(=O)c(CN(C)C)c(C)[nH]c12	none
O=C1CN(C(=O)c2ccccc2)C(c2ccc(F)cc2)c2cc(F)ccc2N1 (configuration not stated)	none
Cc1ccc2oc(=O)c3cnn(CC(=O)NCCCN4CCC(C)CC4)c3c2c1	none
CCOc1ccc(N(C(C)C(=O)NCc2ccc(C)cc2)S(C)(=O)=O)cc1 (configuration not stated)	none
Cc1cc(NS(=O)(=O)c2ccc(N=Cc3ccccc3O)cc2)no1	none
Brc1ccc2noc(-c3ccccc3)c2c1	none
COc1cnc(N)nc1	none
Cc1ccc(N2NC3(CC(C)CC(C)(C)C3)NC2=S)cc1C (configuration not stated)	none
Cc1cc(OCC(=O)N(Cc2ccc(C(C)C)cc2)C2CCS(=O)(=O)C2)cc(C)c1Cl (configuration not stated)	none
Brc1ccccc1[C@@H]1Nc2ccccc2[C@@H]2C=CC[C@@H]21	none
COc1ccc(C2=C(C#N)C(=O)OC2)cc1	none
COc1ccc(-c2nc3ccccc3n2CCOc2ccccc2)cc1	none
CCS(=O)(=O)N1CCN=C1SCc1ccccc1C	VACV E9 pol inh 78
CCCc1nc(SCC(=O)c2ccc(Cl)cc2)nc(OC(=O)N(CC)CC)c1C	none
CCN1C(=O)/C(=C\C=C\c2ccccc2)SC1=S	none
O=C(Nc1cccc(Cl)c1)n1ncc2cc(Cl)ccc21	none
O=C1NC(=O)/C(=C\C=C\c2ccccc2)S1	VACV E9 pol inh 55
COC(=O)CN(c1ccccc1)S(=O)(=O)c1ccc(C)cc1	none
O=C(O)Cn1c2ccc(Cl)cc2c2nc3ccccc3nc21	VACV E9 pol inh 53
